Assays:
Format in all cases: functional
[1] = molecular target: Solute carrier family 2, facilitated glucose transporter member 1 (Homo sapiens) (UniProt P11166); experiment: ST_JUDE_LEISH: Cytotoxicity at 2uM final concentration against transgenic Leishmania Mexicana promastigotes LmGLUT1 that are glucose transport deficient and complemented with the human glucose transporter GLUT1. Activity is measured by DNA content using SYBR green in vitro
[2] = molecular target: Hexose transporter 1 (Plasmodium falciparum) (UniProt O97467); experiment: ST_JUDE_LEISH: Cytotoxicity at 2uM final concentration against transgenic Leishmania Mexicana promastigotes LmPfHT that are glucose transport deficient and complemented with the Plasmodium falciparum hexose transporter. Activity is measured by DNA content using SYBR green in vitro
[3] = molecular target: Glucose transporter (Leishmania mexicana) (UniProt O61059); experiment: ST_JUDE_LEISH: Cytotoxicity at 2uM final concentration against transgenic Leishmania Mexicana promastigotes LmGT2 that are glucose transport deficient and complemented with the L. Mexicana glucose transporter 2. Activity is measured by DNA content using SYBR green in vitro

Chain of Solute carrier family 2, facilitated glucose transporter member 1 (Homo sapiens) (P11166 whole entry): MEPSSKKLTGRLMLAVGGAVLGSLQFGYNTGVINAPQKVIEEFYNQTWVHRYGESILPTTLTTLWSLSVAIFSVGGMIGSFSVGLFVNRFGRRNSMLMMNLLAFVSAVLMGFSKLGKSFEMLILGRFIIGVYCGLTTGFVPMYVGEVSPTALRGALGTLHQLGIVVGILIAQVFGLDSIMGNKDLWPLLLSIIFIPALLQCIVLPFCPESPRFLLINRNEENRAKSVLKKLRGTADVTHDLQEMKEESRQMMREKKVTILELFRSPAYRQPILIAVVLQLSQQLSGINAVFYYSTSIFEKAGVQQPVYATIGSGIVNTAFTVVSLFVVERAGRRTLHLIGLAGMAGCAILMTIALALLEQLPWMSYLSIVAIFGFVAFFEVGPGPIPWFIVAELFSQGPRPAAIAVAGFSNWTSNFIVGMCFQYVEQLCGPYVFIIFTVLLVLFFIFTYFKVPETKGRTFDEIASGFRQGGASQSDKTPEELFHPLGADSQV

| Compound | inhibition [1] [%] | inhibition [2] [%] | inhibition [3] [%] |
| --- | --- | --- | --- |
| OC(CNc1ccnc(Nc2cccc(CCN3CCOCC3)c2)n1)c1ccccc1 (centres undefined) | 0.07 | 3.46 | 1.35 |
| Cc1cc(N[C@@H](Cc2ccccc2)C(=O)NCCc2ccccc2)nc(NCCc2ccc(F)cc2)n1 | -1.91 | -1.86 | -1.12 |
| CCn1ccc2c3c(N)nc(N)nc3ccc21 | 1.21 | 2.13 | -1.34 |
| Nc1nc(N)c2c(CCc3ccc(Cl)c(Cl)c3)cccc2n1 | 10.7 | 11.2 | 8.14 |
| Cn1nc(-c2cccc(CN[C@@H]3CCc4ccc(O)cc43)c2)c2cnc(NC3CCCC3)nc21 | 4.2 | 3.87 | 4.68 |
| COc1ccc2nccc(NCC3(O)CCC(NCc4cc5c(cn4)OCCO5)CC3)c2n1 (centres undefined) | -1.99 | -1.9 | -2.58 |
| O=S(=O)(Nc1cccc(CCN2CCCCC2CCN2CCCC2)c1)c1ccc2ccccc2c1 (centres undefined) | 0.63 | -0.31 | -3.3 |
| COc1ccc(-c2ccc(NC(=O)c3ccc(C#N)cc3)cc2)cc1CN1CCNCC1 | 10.9 | 7.81 | 5.48 |
| CCCNC[C@@H](O)[C@H](Cc1ccccc1)NC(=O)c1cc2c3c(c1)c(CC)cn3CCS(=O)(=O)N2C | -2.56 | 0.74 | 0.44 |
| O=C([C@H]1CCCCN1c1ccc([N+](=O)[O-])c2ccccc12)N1CCN(c2ncccn2)CC1 | 2.02 | 3.05 | 2.64 |
| Cc1cc(N[C@@H](CC(C)C)C(=O)NCCOc2ccccc2)nc(NCC2CCCCC2)n1 | 3.08 | 9.67 | 6.41 |
| CCn1c(-c2nc(-c3ccc4c(c3)OCO4)cnc2N)nc2cnccc21 | 19.7 | 12.4 | 13.5 |
| Cc1[nH]c(C)c(-c2ccc(-c3ccc(C(F)F)cc3)nc2)c(=O)c1Cl | 2.19 | 3.08 | 2.57 |
| CCCc1cc(C(=O)N[C@@H](Cc2ccccc2)[C@H](O)CNC(C)C)c(F)c(N2CCCC2=O)c1 | -2.2 | -0.79 | -0.74 |
| Cc1ccccc1C1CCN(C2CCC(NC(=O)c3cc4cc(Cl)ccc4o3)CC2)CC1 (centres undefined) | 1.84 | 1.17 | 3.04 |
| CC(C)(C)c1ccc(CN2CCC(NC(=O)c3ccc(-c4cccc(Cl)c4)s3)CC2)cc1 | 11.2 | 8.67 | 7.09 |
| c1ccc2[nH]c(CN(Cc3nc4ccccc4[nH]3)Cc3nc4ccccc4[nH]3)nc2c1 | -2.76 | 1.73 | -0.29 |

| Compound | inhibition [1] [%] | inhibition [2] [%] | inhibition [3] [%] |
| --- | --- | --- | --- |
| c1ccc2c(NCCCCCCNc3ccnc4ccccc34)ccnc2c1 | -2.25 | -0.51 | -2.32 |
| COc1ccc(CNC2CCN(C)CC2)cc1-c1ccc(S(=O)(=O)NC2CCC2)cc1 | 2.91 | 2.71 | 2.91 |
| COc1ccc(C(=O)CCC(=O)N(Cc2ccc(-c3ccc(CNCCc4ccc(S(C)(=O)=O)cc4)cn3)cc2)C(C)CN(C)C)cc1F (centres undefined) | 3.43 | 3.18 | 2.85 |
| O=C(Nc1ccc(F)c(Cl)c1)c1cc([N+](=O)[O-])cc2cn[nH]c12 | -0.64 | -0.66 | -2.22 |
| Nc1nc(N)c2c3c(ccc2n1)NCCC3 | -0.04 | 0.47 | -0.59 |
| O=C(Nc1ccccc1)c1ccc(N2CCC(COc3cccc(C(F)(F)F)c3)CC2)nc1 | 1.05 | 1.65 | 1.07 |
| CCN(CC)CCN(Cc1ccc(-c2ccc(C(F)(F)F)cc2)cc1)C(=O)Cn1c(CCc2cc(F)c(F)c(F)c2)nc(=O)c2ccccc21 | 9.62 | 9.17 | 8.54 |
| CCOc1cccc(C2c3c(oc4ccccc4c3=O)C(=O)N2CCN(CC)CC)c1 (centres undefined) | 4.85 | 2.93 | 3.34 |
| CS(=O)(=O)CCNCc1nc(-c2ccc3ncnc(Nc4ccc(OCc5ccccc5)c(Cl)c4)c3c2)cs1 | 4.21 | 3.42 | 2.9 |
| CN1CCC(Oc2ccc(CN3CC[C@H](NC(=O)c4cccc(C#N)c4)C3)c3ccccc23)C1 (some centres undefined) | -0.8 | 1.42 | 2.12 |
| CC(C)c1sc(N2CCN(C)CC2)nc1C(=O)Nc1ccc(F)cc1C(F)(F)F | 5.47 | 6.04 | 2.97 |
| O=C(Nc1ccc2c(c1)CNCC2)c1ccc(-c2ccc(Cl)cc2)cc1 | 105 | 95.6 | 84 |
| COc1ccc(CCNCCCCCCNCCCc2ccc(Cl)cc2)cc1OC | 4.72 | 2.45 | 4.39 |
| COc1ccc(CNCCc2cccs2)cc1-c1ccc(S(=O)(=O)NCCN2CCCC2)cc1 | 5.85 | 5.79 | 2.85 |
| CN1CCN(c2ccnc3ccc(NC(=O)Nc4cccc(C#N)c4)cc23)CC1 | 1.6 | 2.57 | 2.19 |
| CC(C)C(=O)NC(c1cccs1)c1cc(Cl)c2cccnc2c1O (centres undefined) | 1.65 | 1.13 | -0.45 |

Reference: ChEMBL document CHEMBL3433997, “St. Jude Leishmania screening dataset” (2016)
